From the supplement of paper PMC6555819

System: VDR:RXRa (NR concentration 270 nM, RXRa partner concentration 90 nM)
Experiment: PBM binding z-score (relative to random genomic background probes); higher = stronger binding; sequences stand for … in GC…GCGATTGACAGCGTAGAATGAAGG
Method: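 Protein-binding microarray (Agilent 4x180K custom design, double-stranded 60-nt probes: 5' GC cap, 34-nt variable region, 24-nt constant primer region; full probe sequence given). Purified or IVT nuclear receptor:RXRα heterodimers (3:1 NR:RXRα, mostly 270:90 nM) or homodimers were incubated for 1 h in PBS with 2% milk and no ligand, then detected with Alexa488 antibodies. Fluorescence from o1-orientation probes (~5 replicates averaged) was converted to z-scores against 500 random hg19 background probes. Variable regions are seed direct-repeat (DR0–DR5) sites, all their single-nucleotide variants and half-site ablations.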

Going from CCTAGCAGGCCAGGGTAACTCAAGCATTTCGCTT to CCTAGTTGGTCAGGAGGTCAAACACCGGATATGA, the PBM binding z-score rises from -0.743 to 4.09.

First: TCTCGGAGGACACGAAGGCCAGAGCTTTCCAGAG
Second: CCTCGGAGGACAACAGGAGGTCAGAGTTGCCAGA
The PBM binding z-score of the first is lower: -0.411 for the first, 1.97 for the second.

First: TAGCCTAGGTTATTCAGGGGCCAGTATAGAAAGC
Second: TCTACAGGGTCAAAGGCCAGAGTACGAATGTCGA
The PBM binding z-score of the first is lower: 0.101 for the first, 4.56 for the second.

Going from GCTGCTAGTTCAGGTTGGTCAGCTAACGGGTACG to AGAACGAGGGCAAGGAGTTGATAGCACGGGTGGC, the PBM binding z-score rises from 0.0828 to 3.32.

First: CGAACGAGGGCATGAGTAGATAGCAAATGCCGAT
Second: ATCGAAAGGTCGTGTGGTGAGTATACAGAAAGGC
The PBM binding z-score of the first is lower: 0.5 for the first, 3.66 for the second.

Compared with AATACAGGGTCATCGTAGGCCAGAGTGCGCACAG, AGTCAAAGTTTAGGACGAGGTAACGTAAAGCACG is lower in PBM binding z-score: 5.15 for the first, 0.00949 for the second.

First: GCGACTGGGGCATCAGGAGGTTACCATAACTTAA
Second: TAGCCTAGGTCAGATCGGGCCGGTATACGCTATA
The PBM binding z-score of the first is higher: 0.558 for the first, 0.236 for the second.

Compared with CAAACTAGGTCACCGGAAGGTCAAAGTACGCATG, CGAAGTAGGTCAGAACAGGACAGTGAAGGATGAT is lower in PBM binding z-score: 6.17 for the first, 0.559 for the second.

Going from CCGACTGGGGCAGAAAAGTTACCATACCATCCGG to CCGACTGGGGCACAAGGTTACCATAAGCCAGCCC, the PBM binding z-score rises from -0.576 to 0.209.

First: TCTTGTAGATCAATAGAGGTTAAGAATGTGCGCT
Second: TCTTGTAGATAAACAGGAGGTTAAGAAAGATCGA
The PBM binding z-score of the first is higher: 1.27 for the first, 0.873 for the second.

First: GGAACGAGGGCAAGTTCATAGCAGAGTTTGATGG
Second: ATCTCTAGGTAACCAAGTTCATTGAATGCCGAAC
The PBM binding z-score of the first is lower: 3.9 for the first, 5.68 for the second.

First: TCATTTAGGTAAAAGGTGAAAGTCGGTGTGGTAA
Second: CCTACTGGGCCAATGGTCATTGATTCCAATGCTC
The PBM binding z-score of the first is higher: 1.4 for the first, -0.314 for the second.

Compared with GCTATTAGTTGAGAGGGCAACCGAATGATTCTCG, TCAGACAGGTGAAGGAAACTCAGGTACGCAGTCG is higher in PBM binding z-score: 0.311 for the first, 0.447 for the second.

Going from TTACCATGGTGAGCTGAGGTCGTTGATCCAACTC to TCTAGCAGGCCAGCGGGTCACTCAAGAGGTACGG, the PBM binding z-score falls from 1.57 to 0.435.

Compared with CATGCAGGGTCAGCTAGGCCAGAGTAGGGACGGC, TCTTATAGATCAGCAGGTTAAGAAAGCTGGCCAA is lower in PBM binding z-score: 3.97 for the first, 0.455 for the second.

Going from CGTCAAAGTTCAACTAAGGTACCGTAAAGCACGC to TCTTGTAGACCAACAGGAGGTTAAGAAAGATCGA, the PBM binding z-score falls from 4.4 to 0.492.

Compared with AGTCAAAGCTCACTAGGTAACGTAAGATTCAGCT, TGTCAAAGTTCAAAGGTAACGTAAGTATCCACAC is higher in PBM binding z-score: -0.551 for the first, 5.1 for the second.

Going from GCTCGGAGGACAAGTTCAGAGCTTTGTCCGTAGA to AGAATGAGGTTATTAGGATCAGGGAATTGCGGTC, the PBM binding z-score rises from 0.733 to 2.7.

Going from TAGCCTAGGTCTTTGGGCCAGTATAGTACGCATC to CGAACTAGGTCATCGACAGGACAGTGAATAGTAA, the PBM binding z-score rises from -0.592 to 2.57.

First: CCTCGGAGGACAACAGGAAGTCAGAGCTGCCAGA
Second: CCTAGCAGGCCAATCTGGGACACTCAAGGCTTGA
The PBM binding z-score of the first is lower: -0.718 for the first, -0.61 for the second.
